High-throughput results deposited in PubChem by several laboratories.
Only some compounds are listed: those with a hit (about 2.5% of all), similar ones and a draw of the others.
TMEM16A act: mouse TMEM16A channel activation, primary screen. B-score at 10 µM. AID 623877. 340,000 tested, 0.3% active. HEK293 TMEM16A/YFP-H148Q/I152L, iodide quench fluorescence; hits give low values. Q8BHY3;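 active = fluorescence-ratio B-score plate-corrected deviation score at least 3 library SD below zero, with starting fluorescence score within 5 deviations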;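 note: channel opened by trigger with iodide after compound preincubation; score built on the fluorescence ratio of max minus min over baseline; more negative score means more quench and so TMEM16A activation or potentiation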
PKA-R1A act: PKA-R1A complex activation | P00514+P68181 | PKA-R1A dissociation, Cy5-IP20 fluorescence polarization; scaled: DMSO 0%, 113 µM cGMP 100% | activation, % at 11.4 µM | 340,000 tested, 0.083% active | AID 504707;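 active = percent activation above the mean of all tested compounds plus 3 SD, cut at about 19% in these data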;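 note: higher means more PKAc released from R1A so a rise in polarization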
ANO1 block: mouse TMEM16A channel inhibition, primary screen; AID 588511; 310,000 tested, 1.2% active; Q8BHY3; HEK293 TMEM16A/YFP iodide influx fluorescence, ionomycin; normalized B-score (activity score, 25-100; higher = stronger inhibition) at 10 µM;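 active = ratio plate-corrected score three or more library SD toward inhibition, starting fluorescence score within five deviations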;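 note: score derived from kinetic fluorescence span divided by baseline fluorescence per well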
CHT PAM: allosteric activators of human choline transporter CHT; AID 488977; 310,000 tested, 0.49% active; CHT-expressing cells, membrane potential dye, choline EC20; hits give high values; LV-AA mutant CHT in HEK293 cells; Q9GZV3; B-score at 10 µM;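 active = initial fluorescence not abnormally high and integrated response B-score, plate-corrected, over 3 SD above library mean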
PKA-R2B activ: PKA-R2B complex activation; 340,000 tested, 0.079% active; PKA-R2B holoenzyme dissociation, Cy5-IP20 fluorescence polarization; R2B truncated from residue 108, S112A mutant; 0% DMSO only, 100% 113 µM cGMP; activation, % at 11.4 µM;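 active = activation above a cutoff set at the mean over all compounds plus 3 SD, cut at about 18% in these data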;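 note: higher means more holoenzyme dissociation and a rise in polarization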
Target sequence (P31323 whole entry, looked up, other chains not shown, the tested form may be a part): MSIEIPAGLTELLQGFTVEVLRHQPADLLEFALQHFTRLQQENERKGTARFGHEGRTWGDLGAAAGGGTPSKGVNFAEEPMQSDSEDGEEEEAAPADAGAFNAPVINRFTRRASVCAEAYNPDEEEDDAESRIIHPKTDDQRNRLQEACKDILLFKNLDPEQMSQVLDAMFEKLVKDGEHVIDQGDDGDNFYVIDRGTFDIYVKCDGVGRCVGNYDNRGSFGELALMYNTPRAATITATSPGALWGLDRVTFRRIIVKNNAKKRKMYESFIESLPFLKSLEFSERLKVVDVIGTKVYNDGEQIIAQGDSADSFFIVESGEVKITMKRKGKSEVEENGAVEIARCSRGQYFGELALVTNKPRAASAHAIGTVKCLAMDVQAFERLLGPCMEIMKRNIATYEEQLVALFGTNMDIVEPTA
CHT inh: human CHT choline transport inhibition; Q9GZV3; CHT-expressing cells, membrane potential dye, choline response; hits give low values; B-score at 10 µM; 310,000 tested, 0.86% active; AID 488975;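 active = B-score over 3 SD under the library average, and starting fluorescence ratio not unusually high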;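 note: choline stimulus applied at its EC90 after an EC20 pre-addition; B-score computed on integrated fluorescence ratio after choline addition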
CHT activ conf: confirmation of human choline transporter (CHT) activators; CHT-expressing cells, membrane potential dye fluorescence (FDSS); % of choline EC20–EC90 response window; HEK293 expressing CHT LV-AA mutant; choline added at its EC20; 2,500 tested, 91% active; shares compounds with CHT PAM; activation, % at 10 µM;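 active = primary screen active, with duplicate mean activation above negative control mean plus 3 SD, cut at about 11% in these data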
HEK293 MP dye: counter-screen for CHT activators: effect in parental HEK293 cells; shares compounds with CHT PAM; membrane potential dye fluorescence (FDSS); measured after EC20 choline addition; ratio readout change at 10 µM, hits read low; 2,500 tested, 62% active;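 active = duplicate-averaged ratio beyond 3 SD from buffer wells, up or down, though filed actives are nearly all decreases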
* marks the source's active call; other numbers are inactive results; i = inactive; x = not tested or not shown.

SMILES	TMEM16A act	PKA-R1A act	ANO1 block	CHT PAM	PKA-R2B activ	CHT inh	CHT activ conf	HEK293 MP dye
O=C(CNC(=O)c1ccccc1F)OC(C(=O)Nc1cc(C(F)(F)F)ccc1Cl)c1ccccc1 (configuration not stated)	i	3	i	i	-12	i	x	x
Nc1cc2nc3ccccc3oc-2cc1=O	i	-10	i	6.8*	-4	i	13*	-38*
CCCCCC[N+](C)(C)CC/C=C1/c2ccccc2Sc2ccc(Cl)cc21	i	-7	i	i	-10	i	44*	-27*
CC(=O)C1=C(O)C(=O)N(c2ccc(Br)cc2)C1c1ccc(Br)cc1 (configuration not stated)	i	1	i	i	3	i	x	x
CCCCNC(=O)N1CCN(c2ccnc3cc(Cl)ccc23)CC1	i	12	i	i	4	i	58*	-61*
Cc1ccc(C)c(NC(=O)CSc2nc3ccc(N4C(=O)c5ccccc5C4=O)cc3s2)c1	i	8	i	i	-17	i	x	x
O=C(COC(=O)c1ccccn1)NCc1ccc(Cl)cc1Cl	i	-3	x	x	-5	x	x	x
CCCC(=O)Nc1nc(-c2ccc3c(c2)CCN3S(C)(=O)=O)cs1	i	9	i	i	-5	i	x	x
COc1ccccc1NS(=O)(=O)c1ccc(-c2cnc(C3CC3)o2)cc1	i	-5	i	i	-10	i	24*	i
COc1ccc(-c2ncnc(C(F)(F)F)c2-c2csc(C)n2)c(O)c1	i	-3	i	i	1	i	x	x
CCCCc1c(CCC)c(=N)c2ccccc2n1C	i	1	i	9.4*	2	i	65*	-26*
COc1ccc(-c2cccc(C3CC=CC4C3C(=O)N(Cc3ccccc3)C4c3ccc(C(F)(F)F)cc3)c2)cc1 (configuration not stated)	i	3	i	i	-5	i	x	x
O=C(c1ccccc1)c1cc([N+](=O)[O-])ccc1N1CCOCC1	i	-2	i	i	-7	i	57*	i
O=C(CSc1nc2cc([N+](=O)[O-])ccc2n1-c1ccc(F)cc1)NC1CCS(=O)(=O)C1 (configuration not stated)	i	3	i	i	0	i	x	x
C[n+]1cn(/N=C/c2ccccc2)c2ccccc21	i	0	i	6.6*	-8	i	56*	-55*
Cc1ccc2nc3c(cc(C#N)c(=N)n3Cc3cccnc3)c(=O)n2c1	x	x	i	8.5*	x	i	41*	-28*
CC1CCCCC1NC(=O)c1cc2c(=O)n3ccccc3nc2n1C (configuration not stated)	i	1	i	i	-1	i	x	x
CCOC(=O)C1CCN(c2cc(C)nc3ccc(OC)cc23)CC1	i	-8	i	7.8*	-7	i	42*	-72*
Cc1ccccc1C(=O)NCC(c1ccco1)N1CCc2ccccc2C1 (configuration not stated)	i	-3	i	i	-12	i	-1	i
O=[N+]([O-])c1ccc(C2=CSC3=NCCN23)cc1	i	-6	i	7.4*	-2	i	43*	-61*
Cc1ccc(C)c(N2CCN(C3CCCCC3NS(=O)(=O)c3ccccc3)CC2)c1 (configuration not stated)	-6.2*	-5	i	6.3*	6	i	16*	i
CCc1nn(CC(=O)NCCCN2CCOCC2)c(=O)c2cc3cc(F)ccc3n12	i	-1	i	i	2	i	x	x
COc1ccc(C(C)n2c(C)c3c(C)nnc(C)c3c2C)cc1 (configuration not stated)	i	-21	i	6.6*	1	i	56*	-45*
